Reference: PubChem BioAssay AID743287 (Broad Institute, 2014)
The whole screen tested about 370,000 compounds, of which about 2,300 (0.62%) were called active. The sample holds actives, similar compounds and a random draw of the others, so the mix is not that of the screen.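 Rule for the calls: active = lowest replicate activation of at least 40%, so every replicate reaches that level; inactive = the rest.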

Experiment: primary screen for activators of insulin secretion dependent on glucose, INS-1E cells, GLuc reporter luminescence (AID 743287);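 note: 0% = median of neutral control wells and 100% = median of IBMX positive control wells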
Conditions: INS-1E GLuc reporter insulin secretion, 2-3 h, at 16.6 µM, hits give high values

Row | SMILES | activation
1 | NC(c1csc(NC(=O)Nc2cccc(C(F)(F)F)c2)n1)C1CCCCC1 (stereo unspecified) | 48.3% (active)
2 | COc1cccc(C#Cc2ccc3c(c2)[C@H]2[C@H](CCN2C(=O)CC2CC2)[C@H](CO)N3)c1 | 0.458% (inactive)
3 | COCCCNC(=S)N(Cc1ccccc1)Cc1ccc(F)cc1 | -5.03% (inactive)
4 | CO[C@@H]1CN(C)C(=O)c2cc(NS(=O)(=O)CC(F)(F)F)ccc2OC[C@H](C)N(Cc2ccccn2)C[C@@H]1C | 11.8% (inactive)
5 | CN(CCC(=O)Nc1cc(S(=O)(=O)N(C)C)ccc1Cl)CC(=O)Nc1ccc(F)cc1 | -1.06% (inactive)
6 | Cc1ccc(S(=O)(=O)Nc2ccc3c(c2)C(=O)N([C@@H](C)CO)C[C@@H](C)[C@@H](CN(C)S(=O)(=O)c2ccc(C)cc2)O3)cc1 | -10.5% (inactive)
7 | CCOC(=O)c1cnc2c(c(C)nn2CC)c1Cl | 7.57% (inactive)
8 | C=CCn1c(SCc2ccccc2)nc2c1c(=O)[nH]c(=O)n2C | 52% (active)
9 | C=CCn1cc(Cl)cc(C(=O)Nc2ccccc2)c1=O | 98.4% (active)
10 | CN(CCc1cnn(C)c1)Cc1cn(C)nc1-c1ccccc1F | -1.92% (inactive)
11 | COc1ccc2c3c([nH]c2c1)[C@H](CO)N(C(=O)Nc1ccc(F)cc1)CC31CCN(C(=O)Nc2c(C)noc2C)CC1 | -8.35% (inactive)
12 | O=C(C1CCCC1)N1CC2(C1)[C@H](c1ccccc1)[C@H](CO)N2CCC(F)(F)F | -20.6% (inactive)
13 | COc1cccc(-c2cnc3c(c2)C(=O)N([C@H](C)CO)C[C@H](C)[C@H](CN(C)S(=O)(=O)c2cccc(F)c2)O3)c1 | -6.84% (inactive)
14 | C=CCc1cccc2cc(C(=O)Nc3ccc(NC(C)=O)cc3)c(=O)oc12 | 6.64% (inactive)
15 | CCc1cnc(N2[C@H](C#N)[C@H](c3ccccc3-c3ccccc3C)[C@H]2CO)s1 | -14.3% (inactive)
16 | C[C@@H]1CN([C@@H](C)CO)C(=O)Cc2cc(NC(=O)Cc3ccccc3)ccc2O[C@H]1CN(C)Cc1ccc(C(=O)O)cc1 | 12.1% (inactive)
17 | COc1ccc(C(=O)N(C)Cc2ccc(OC)c(OC)c2OC)cc1S(=O)(=O)N1CCOCC1 | -3.04% (inactive)
18 | CO[C@H]1CN(C)C(=O)c2ccc(NC(=O)c3cc(C)on3)cc2OC[C@@H](C)NC[C@@H]1C | 14.3% (inactive)
19 | C[C@H]1CN([C@@H](C)CO)C(=O)Cc2cc(NC(=O)Cn3cnnn3)ccc2O[C@@H]1CN(C)Cc1ccc(-c2ccccc2)cc1 | -17.4% (inactive)
20 | NC(=O)c1oc2ccccc2c1NC(=O)Cc1ccccc1 | 9.27% (inactive)
21 | Cc1cccc(-c2c(NC(=O)c3ccco3)oc3ccc(Cl)cc3c2=O)c1 | -13.2% (inactive)
22 | Cc1ccc(C)c(NC(=O)C2CCCN2C(=O)OC(C)(C)C)c1 (stereo unspecified) | -3.08% (inactive)
23 | CCCc1cc(-c2nc(-c3ccc(C)cc3)cs2)ccn1 | 90.4% (active)

Row | SMILES | activation
24 | O=C(c1ccccc1F)N1CC(=O)N2[C@H](CO)[C@H](c3ccc(-c4cccnc4)cc3)[C@H]2C1 | 27.6% (inactive)
25 | CO[C@H]1CN(C)C(=O)c2ccc(NC(=O)C3CCCC3)cc2OC[C@@H](C)NC[C@@H]1C | -7.48% (inactive)
26 | CO[C@H]1CN(C)C(=O)c2ccc(NC(=O)NC(C)C)cc2OC[C@H](C)N(Cc2cncnc2)C[C@@H]1C | -3.42% (inactive)
27 | COCc1cc(=O)n2[nH]c(C)c(-c3ccccc3)c2n1 | -1.45% (inactive)
28 | COc1ccc(NC(=O)Nc2cccc3c2O[C@H](CN(C)Cc2ccc(Cl)c(Cl)c2)[C@H](C)CN([C@@H](C)CO)C3=O)cc1 | -19% (inactive)
29 | COc1ccc(CCNC(=O)CCn2c(=O)c3ccccc3n(CC(=O)NCC3CCCO3)c2=O)cc1OC (stereo unspecified) | 55.9% (active)
30 | CCc1n[nH]c(=S)n1/N=C/c1c[nH]c2ccc(Br)cc12 | 6.23% (inactive)
31 | c1ccc(-c2ccccc2OCCN2CCCCC2)cc1 | 53.2% (active)
32 | COCCNC(=S)N(Cc1cccnc1)Cc1ccc(OC)c(OC)c1 | 53.5% (active)
33 | COC(=O)C1=C(C)NC(=S)NC1c1ccc(OC)cc1 (stereo unspecified) | 140% (active)
34 | CCCc1cc(=O)oc2c(C)c(OCC(=O)NCc3ccccn3)ccc12 | 11.9% (inactive)
35 | CC(=O)Nc1ccc2c(c1)CC(=O)N(C)C[C@H](C)[C@H](CN(C)S(C)(=O)=O)O2 | 17.7% (inactive)
36 | COc1cccc(-c2cnc3c(NC(C)=O)cc(-c4cccc(NC(C)=O)c4)cn23)c1 | -1.53% (inactive)
37 | O=C1[C@H](Cc2ccc(C(F)(F)F)cc2)CCn2nncc2COC[C@@H]2CCCCN12 | 1.36% (inactive)
38 | CC1(C)OC(=O)C2=C(C[C@@H](C3CC3)O[C@H]2CCc2cccc(Cl)c2)O1 | -7.22% (inactive)
39 | Cc1ccc(NC(=O)CSc2nnc(COc3ccccc3C)o2)cc1 | 6.85% (inactive)
40 | CN(C)C(=O)[C@@H]1[C@@H](CO)[C@@H]2Cn3c(cccc3=O)[C@H]1N2C(=O)c1ccc(F)cc1 | 7.45% (inactive)
41 | COc1ccccc1CN1[C@H](CO)[C@H](c2ccccc2)C12CN(C(=O)c1ccccn1)C2 | -3.88% (inactive)
42 | C[C@H]1CN([C@@H](C)CO)C(=O)c2cc(NC(=O)C3CCCCC3)ccc2O[C@H]1CN(C)S(=O)(=O)c1cn(C)cn1 | 17.4% (inactive)
43 | CCCSc1nc2[nH]ncc2c(=O)[nH]1 | 53.9% (active)
44 | Cc1nc2ccccc2nc(=O)c1NNc1ccc([N+](=O)[O-])cc1 | -4.75% (inactive)
45 | COc1cccc(-c2ccc3n(c2=O)C[C@@H]2[C@@H](CO)[C@H](C(=O)NC4CCC4)[C@H]3N2C)c1 | 7.74% (inactive)
46 | CNC(=S)N/N=C/c1ccc(OCc2ccccc2)c(Br)c1 | 107% (active)
